Source: PubChem BioAssay (NCATS)
Where “and” joins values, the source holds several entries; their conditions need not be identical. Equal entries are not always repeated. Records with an inconclusive call do not appear. Values without a mark were called inactive. Calls of active or inactive are those of the source. The call rests on the fitted dose curve; in most records, active means well fitted curve in the direction sought with a large enough effect; inconclusive means small, poorly fitted or top-dose-only effect, or another doubt; inactive means no such curve, though single readings can be large; an effect the other way counts as inactive or inconclusive.

Columns and labels:
[1] = test system: CRL-7250; assay: Cytotoxic Profiling of Annotated Libraries Using Quantitative High-Throughput Screening (AID 1296008); settings: Five cell lines viability, CellTiter-Glo ATP luminescence, 48-72 h; max response: stronger effect = lower value; further: nearly all actives have a fitted effect of over 60% in size; further: potency means the concentration at half of the fitted maximal effect
Outline: (§1)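 Cells exposed to compounds for 48 or 72 hr at 37 degrees Celsius. Viability read as ATP-coupled luminescence with CellTiter-Glo after 10 min at room temperature.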

[2] = test system: HaCat; assay: as above; settings: Five cell lines viability, CellTiter-Glo ATP luminescence, 48-72 h; max response: stronger effect = lower value
Outline: as §1

[3] = test system: KB-3-1; assay: as above; settings: Five cell lines viability, CellTiter-Glo ATP luminescence, 48-72 h; max response: stronger effect = lower value
Outline: as §1

[4] = test system: NIH3T3; assay: as above; settings: Five cell lines viability, CellTiter-Glo ATP luminescence, 48-72 h; max response: stronger effect = lower value
Outline: as §1

[5] = test system: HACAT; assay: qHTS assay to identify novel small-molecules to repurpose for Merkel cell carcinoma treatment (AID 1296009); settings: MCC and control cell lines, CellTiter-Glo viability, 72 h; at 44.8 µM (top of the series) unless noted; further: nearly all actives have a fitted effect of over 60% in size; further: potency means the concentration at half of the fitted maximal effect
Outline: (§2)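 Cells were treated for 72 hr at 37 degree celsius with compounds in 8- or 11-point dose response. Viability was read by CellTiter-Glo luminescence, normalized to no-cell (cytotoxicity) and DMSO controls.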

[6] = test system: MCC-13; assay: as above; settings: MCC and control cell lines, CellTiter-Glo viability, 72 h; series mostly up to 46 µM
Outline: as §2

[7] = test system: MKL-1; assay: as above; settings: MCC and control cell lines, CellTiter-Glo viability, 72 h; series mostly up to 46 µM
Outline: as §2

[8] = test system: MKL-2; assay: as above; settings: MCC and control cell lines, CellTiter-Glo viability, 72 h; series mostly up to 46 µM
Outline: as §2

[9] = test system: UISO; assay: as above; settings: MCC and control cell lines, CellTiter-Glo viability, 72 h; series mostly up to 46 µM
Outline: as §2

[10] = test system: WaGa; assay: as above; settings: MCC and control cell lines, CellTiter-Glo viability, 72 h; series mostly up to 46 µM
Outline: as §2

[11] = test system: C33A; assay: Primary qHTS to identify gynecologic anti-cancer compounds using libraries of approved drugs and bioactive compounds (AID 1345084); settings: Gynecologic cancer cell panel viability, ATPlite luminescence, 48 h; series mostly up to 57.5 µM; further: nearly all actives have a fitted effect of over 55% in size
Outline: (§3)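 In this quantitative HTS, cell killing is estimated from loss of ATP-dependent luciferase light. Cells see five compound concentrations over a 48 h exposure.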

[12] = test system: CASKI; assay: as above; settings: Gynecologic cancer cell panel viability, ATPlite luminescence, 48 h; series mostly up to 57.5 µM
Outline: as §3

[13] = test system: Es-2; assay: as above; settings: Gynecologic cancer cell panel viability, ATPlite luminescence, 48 h; series mostly up to 57.5 µM
Outline: as §3

[14] = test system: HeLa; assay: as above; settings: Gynecologic cancer cell panel viability, ATPlite luminescence, 48 h; series mostly up to 57.5 µM
Outline: as §3

[15] = test system: Hek293T; assay: as above; settings: Gynecologic cancer cell panel viability, ATPlite luminescence, 48 h, control line for the selectivity index; series mostly up to 57.5 µM
Outline: as §3

[16] = test system: JEG-3; assay: as above; settings: Gynecologic cancer cell panel viability, ATPlite luminescence, 48 h; series mostly up to 57.5 µM
Outline: as §3

[17] = test system: MCC-26; assay: qHTS assay to identify novel small-molecules to repurpose for Merkel cell carcinoma treatment (AID 1296009); settings: MCC and control cell lines, CellTiter-Glo viability, 72 h; series mostly up to 46 µM; further: nearly all actives have a fitted effect of over 60% in size; further: potency means the concentration at half of the fitted maximal effect
Outline: as §2

[18] = test system: NIH3T3; assay: as above; settings: MCC and control cell lines, CellTiter-Glo viability, 72 h; at 44.8 µM (top of the series) unless noted
Outline: as §2

[19] = test system: HEK293T; assay: as above; settings: MCC and control cell lines, CellTiter-Glo viability, 72 h; series mostly up to 44.8 µM
Outline: as §2

[20] = test system: HEK293; assay: Cytotoxic Profiling of Annotated Libraries Using Quantitative High-Throughput Screening (AID 1296008); settings: Five cell lines viability, CellTiter-Glo ATP luminescence, 48-72 h; max response: stronger effect = lower value; further: nearly all actives have a fitted effect of over 60% in size; further: potency means the concentration at half of the fitted maximal effect
Outline: as §1
On the % scale 0 is the no-effect control and ±100 the full control effect.

## c1ccc2c(Oc3nc(Nc4ccc(N5CCOCC5)cc4)c4ncn(C5CCCCC5)c4n3)cccc2c1
[1]
  max response: -3.84% and 0.807%
[2]
  outcome: inactive
[3]
  max response: 8.53%
[4]
  max response: 1.5% and -0.0324%
[5]
  outcome: inactive
[6]
  Potency: inactive
[7]
  Potency: inactive
[8]
  Potency: inactive
[9]
  Potency: inactive
[10]
  Potency: inactive
[11]
  Potency: inactive
[12]
  Potency: inactive
[13]
  Potency: inactive
[14]
  Potency: inactive
[15]
  Potency: inactive
[16]
  Potency: inactive

## COC(=O)C1C2CC3c4[nH]c5cc(OC)ccc5c4CCN3CC2CC(OC(=O)c2cc(OC)c(OC)c(OC)c2)C1OC (stereo unspecified)
[1]
  max response: -19.7%
[2]
  outcome: inactive
[3]
  max response: 3.89%
[4]
  max response: -9.23%
[5]
  outcome: inactive
[6]
  Potency: inactive
[7]
  Potency: inactive
[8]
  Potency: inactive
[9]
  Potency: inactive
[10]
  Potency: inactive

## COc1ccc2c(c1OC)C(=O)OC2[C@H]1c2c(cc3c(c2OC)OCO3)CCN1C (stereo partly specified)
[1]
  Potency: 0.833 µM (active)
[2]
  Potency: 10.5 µM (active)
[3]
  Potency: 0.118 µM (active)
[4]
  Potency: 1.05 µM (active)
[6]
  Potency: 2.96 µM (active)
[8]
  Potency: inactive
[9]
  Potency: 0.469 µM (active)

## O=C1CSC(=O)N1C(CCc1ccncc1)COc1ccc(-c2cccc([N+](=O)[O-])c2)cc1 (stereo unspecified)
[1]
  max response: -33.8%
[2]
  max response: -30.8%
[3]
  max response: -6.99%
[4]
  max response: -3.92%
[6]
  Potency: inactive
[17]
  Potency: inactive
[8]
  Potency: 18.7 µM (active)
[9]
  Potency: 13.2 µM (active)
[10]
  Potency: 16.6 µM (active)

## Cc1cnc(NC(=O)Nc2cc(Br)c(C)cc2OC[C@@H]2CNCCO2)cn1
[1]
  max response: -18.7%
[2]
  max response: 1.25%
[3]
  max response: -6.69%
[4]
  Potency: 4.18 µM (active)
[6]
  Potency: inactive
[17]
  Potency: inactive
[8]
  Potency: inactive
[10]
  Potency: inactive

## C[C@H]1C[C@H]2[C@@H]3CCC4=CC(=O)C=C[C@]4(C)[C@@H]3C(=O)C[C@]2(C)[C@@]1(O)C(=O)CO
[1]
  max response: -3.73%
[2]
  outcome: inactive
[3]
  max response: 4.3%
[4]
  outcome: inactive
[5]
  outcome: inactive
[6]
  Potency: inactive
[7]
  Potency: inactive
[8]
  Potency: inactive
[18]
  outcome: inactive
[9]
  Potency: inactive
[10]
  Potency: inactive

## CC(=O)SCC(Cc1ccccc1)C(=O)NCC(=O)OCc1ccccc1 (stereo unspecified)
[1]
  max response: -7.71%
[2]
  outcome: inactive
[3]
  max response: 3.33%
[4]
  max response: -4.22%
[5]
  outcome: inactive
[6]
  Potency: inactive
[17]
  Potency: inactive
[8]
  Potency: 0.209 µM (active)
[9]
  Potency: 14.8 µM (active)

## CC(=O)OC[C@@H]1O[C@@H](n2ccc(=O)[nH]c2=O)[C@H](OC(C)=O)[C@H]1OC(C)=O
[1]
  max response: -3.38%
[2]
  max response: -10.5%
[3]
  max response: -0.144%
[4]
  max response: -12.5%
[6]
  Potency: inactive
[17]
  Potency: inactive
[7]
  Potency: inactive
[9]
  Potency: inactive
[10]
  Potency: inactive

## CCOC(=O)N1CCN([N+]([O-])=NOc2ccc([N+](=O)[O-])cc2[N+](=O)[O-])CC1
[1]
  max response: -5.72%
[2]
  max response: 3.57%
[3]
  outcome: inactive
[4]
  Potency: 9.35 µM (active)
[7]
  Potency: 10.5 µM (active)
[8]
  Potency: 6.62 µM (active)
[10]
  Potency: 11.8 µM (active)

## Cn1cnc(=N)c2[nH]cnc21
[1]
  Potency: 8.33 µM (active)
[2]
  Potency: 13.2 µM (active)
[3]
  Potency: 10.5 µM (active)
[4]
  Potency: 9.35 µM (active)
[6]
  Potency: 14.8 µM (active)
[7]
  Potency: 7.43 µM (active)
[8]
  Potency: 0.209 µM (active)
[9]
  Potency: 5.26 µM (active)
[10]
  Potency: 0.296 µM (active)

## COC(=O)[C@H](CCCN=C(N)N)NS(=O)(=O)c1ccc(C)cc1
[1]
  outcome: inactive
[2]
  max response: 0.0008%
[3]
  max response: -0.67%
[4]
  max response: 2.63%
[19]
  Potency: inactive
[6]
  Potency: inactive
[17]
  Potency: inactive
[7]
  Potency: inactive
[8]
  Potency: inactive
[9]
  Potency: inactive
[10]
  Potency: inactive

## CC(C)OC(=O)[C@H](C)N[P@](=O)(OC[C@H]1O[C@@H](n2ccc(=O)[nH]c2=O)[C@](C)(F)[C@H]1O)Oc1ccccc1
[1]
  max response: -5.93%
[2]
  max response: -9.66%
[3]
  max response: 1.17%
[4]
  max response: -9.86%
[6]
  Potency: inactive
[17]
  Potency: inactive
[7]
  Potency: inactive
[8]
  Potency: inactive
[9]
  Potency: inactive
[10]
  Potency: inactive

## C=CC(=O)N1CCc2ccc(-n3c(=O)ccc4cnc5ccc(-c6cnn(C)c6)cc5c43)cc21
[1]
  Potency: 3.72 µM (active)
[3]
  Potency: 4.18 µM (active)
[7]
  Potency: 1.87 µM (active)
[8]
  Potency: 1.87 µM (active)
[9]
  Potency: 6.62 µM (active)

## C[N+](C)([O-])CCNc1ccc(NCC[N+](C)(C)[O-])c2c1C(=O)c1c(O)ccc(O)c1C2=O
[20]
  Potency: 5.26 µM (active)
[2]
  max response: -8.98%
[4]
  Potency: 0.0935 µM (active)

## COc1cc(O)c2c(c1)C1OC1C[C@H](O)[C@H](O)C(=O)C=CC[C@H](C)OC2=O (stereo partly specified)
[1]
  Potency: 26.4 µM (active)
[2]
  Potency: 23.5 µM (active)
[4]
  Potency: 16.6 µM (active)
[9]
  Potency: 20.9 µM (active)

## CN(C)c1ccc2cc(C(=O)N[C@@H](CCCN=C(N)CCl)C(=O)NCc3ccccc3)ccc2c1
[1]
  Potency: 18.7 µM (active)
[2]
  max response: -9.24%
[4]
  max response: -19.2%
[6]
  Potency: inactive
[8]
  Potency: 26.4 µM (active)
[9]
  Potency: 13.2 µM (active)

## O=C(Nc1nnc(-c2ccco2)o1)c1cc(-c2ccccc2)nc2ccccc12
[1]
  Potency: 16.6 µM (active)
[2]
  max response: -46%
[17]
  Potency: inactive

## FC(F)(F)c1ccc(Nc2nc3ccc(Oc4ccnc(-c5ncc(C(F)(F)F)[nH]5)c4)cc3[nH]2)cc1
[1]
  Potency: 13.2 µM (active) and 14.6 µM (active)
[2]
  max response: -7.61% and -42.8%
[17]
  Potency: inactive
[11]
  Potency: inactive
[12]
  Potency: inactive
[13]
  Potency: inactive
[14]
  Potency: inactive
[15]
  Potency: inactive
[16]
  Potency: inactive
